Laboratory results taken from paper PMC4552634, “A New Set of Chemical Starting Points with Plasmodium falciparum Transmission-Blocking Potential for Antimalarial Drug Discovery” (PLoS ONE, 2015).
The whole screen tested about 13,000 compounds, of which about 3,200 (25%) showed an effect of 50% or more. The list shows a part of the results.

tested on: P. falciparum stage V gametocytes; parameters: BacTiter-Glo ATP luminescence viability of purified stage V gametocytes in 384-well plates, per cent inhibition versus DMSO; details: 48 h, 5 µM; inhibitor

| SMILES | % Inhibition |
| --- | --- |
| Fc1ccc2nc(-c3cccc(-c4ccc(CNCc5ccccc5)cc4)c3)[nH]c2c1 [TCMDC-132702] | -56.98% |
| CN1CCC(C(=O)N(Cc2ccc(-c3ccc(CNCCc4ccccc4)cn3)cc2)C2CCN(Cc3ccccc3)CC2)CC1 [TCMDC-141552] | 110.4% |
| CCNc1cc(-c2cccc(OC)c2)nc(Nc2ccc(F)cc2)n1 [TCMDC-134014] | -12.85% |
| Fc1ccc2nc(-c3cccc(-c4cccc(CNCCc5ccncc5)c4)c3)[nH]c2c1 [TCMDC-132857] | -45.49% |
| O=C(Nc1ccc(Cl)cc1)c1cccc(S(=O)(=O)NC2CCN(CC3CCCCC3)C2)c1 (centres unmarked) [TCMDC-132483] | -5.409% |
| CC(C)c1ccc(NS(=O)(=O)c2cccc(C(=O)NC3CCN(CC4CCCCC4)CC3)c2)cc1 [TCMDC-136739] | -17.03% |
| COc1ccc2nc3cc(Cl)ccc3c(NCCN3CCN(C)CC3)c2c1 [TCMDC-137476] | 105% |
| CCN(CC)CCCC(C)Nc1ccnc2cc(Cl)ccc12 (stereo not drawn) [TCMDC-123988] | 8.457% |
| Cc1cc(N2CCCN(C)CC2)nc(Nc2ccc(Br)cc2)n1 [TCMDC-137014] | 8.487% |
| O=S(=O)(NCCN1CCCC1)c1ccc(-c2ccc(CNCc3ccsc3)cc2)s1 [TCMDC-132285] | 78.64% |
| CCCCN1CCN(CCCNc2c3ccccc3nc3ccccc23)CC1 [TCMDC-137572] | 99.41% |
| CC1CCC(C[C@@H](C(=O)N[C@@H](CCC(=O)N2CCCCC2)C(=O)Nc2nccs2)[C@H](C(C)C)N(O)C=O)CC1 (some centres unmarked) [TCMDC-138168] | -16.64% |
| Cc1c(CNCCCNc2nc3cscc3[nH]2)sc(C(F)F)c1Br [TCMDC-141336] | 21.93% |
| CCn1cc(CN2CCCC(C(=O)Nc3ccc(-c4nc5ccccc5[nH]4)cc3)C2)c(C)n1 (centres unmarked) [TCMDC-124673] | -63.8% |
| Cc1cccc2[nH]c(-c3cccc(-c4ccc(NC(=O)COc5ccccc5C(N)=O)cc4)c3)nc12 [TCMDC-132131] | 84.32% |
| S=C(Nc1cccc(Cl)c1)NC1CCN(c2ccnc3cc(Cl)ccc23)C1 (stereo not drawn) [TCMDC-133400] | 41.6% |
| Cc1nc(-c2ccc(C#N)cc2)sc1C(=O)NCCCCN1CCC(c2ccc3c(c2OCCO)CCCC3)CC1 [TCMDC-138879] | 11.85% |
| O=S(=O)(Nc1ccc(CCN2CCC(N3CCCCC3)CC2)cc1)c1cccc2cccnc12 [TCMDC-134081] | 43.01% |
| Cc1c(-c2cccc(CNCCc3ccc(Cl)cc3)c2)cnc(N)c1C [TCMDC-138274] | 9.871% |

| SMILES | % Inhibition |
| --- | --- |
| CCN(c1ccc(F)cc1)S(=O)(=O)c1cc(Br)cc2c1N(C(=O)C1CC1)CC2 [TCMDC-123802] | -9.966% |
| O=C(NCc1ccc(F)cc1)c1cc(Br)cc(N2CCN(c3ccncc3)CC2)c1 [TCMDC-135150] | 12% |
| COc1ccc(OC)c(Cc2c(C)nc3nc(N)nc(N)c3c2C)c1 [TCMDC-137651] | -0.1524% |
| CC(C)C[C@@H](/C=N/N1CCOC1=O)NC(=O)[C@H](CC(C)C)NC(=O)c1ccc(OCCN2CCOCC2)cc1 [TCMDC-136170] | -12.99% |
| CN(CCCNc1ccc(C(=O)Nc2ccc(C(F)(F)F)cc2)cc1[N+](=O)[O-])Cc1ccccc1 [TCMDC-125682] | -31.17% |
| COc1ccc(CNc2nc(Nc3cccc(C#N)c3)nc(Nc3cccc(C#N)c3)n2)cc1Cl [TCMDC-138547] | 52.56% |
| CCOC(=O)c1ccc(NC(=O)Nc2cccc(-c3ccc(-c4nc5ccc(F)cc5[nH]4)cc3)c2)cc1 [TCMDC-133267] | -0.2568% |
| CC[C@H](C)[C@H](NC(=O)[C@H](CC1CCCCC1)[C@H](CC)N(O)C=O)C(=O)Nc1ccccn1 [TCMDC-137215] | 2.069% |
| CCOc1cc(Cc2cnc(N)nc2N)cc(OC)c1OC [TCMDC-137664] | -4.101% |
| COc1ccc(C(=O)NC2CCN(c3ccnc4cc(Cl)ccc34)C2)cc1 (stereo not drawn) [TCMDC-133648] | 42.46% |
| COc1ccc(CNCc2ccsc2)cc1-c1ccc(OC)c(S(=O)(=O)NCCN2CCCC2)c1 [TCMDC-132296] | 104.6% |
| COc1ccccc1CCCON1C(N)=NC(N)=NC1(C)C [TCMDC-131723] | 17.71% |
| CCCCCCCN1CC[C@@H](CCCc2ccnc3ccc(OC)cc23)[C@@H](CCN)C1 [TCMDC-139278] | 113.6% |
| CC(C)(C)c1ccc(Cn2c(=N)n(CC(=O)c3ccc(-c4ccccc4)cc3)c3ccccc32)cc1 [TCMDC-124030] | 98.24% |
| Cc1cc(NN=Cc2ccc(F)cc2)c2ccc(F)cc2n1 [TCMDC-142039] | -75.1% |
| NCC(=O)c1cc2c(cc1N)OCCO2 [TCMDC-131879] | -22.77% |
| Cc1cc(-c2cccc(CNC3CCN(C)CC3)c2)ccc1S(=O)(=O)NCCN1CCCC1 [TCMDC-132383] | 87.02% |
| N#Cc1ccc2c(c1)CN(CCC1CCC(NC(=O)c3cc4cc(OC(F)(F)F)ccc4[nH]3)CC1)CC2 (stereo not drawn) [TCMDC-139160] | 23.56% |
| O=C(NCCCN1CCC(N2CCCCC2)CC1)c1ccc(N2CCOc3ccccc32)s1 [TCMDC-125271] | 84.69% |
